Experimental data published in PubChem BioAssay (NCI).
Compounds without any hit were thinned out: in the full panel of roughly 83,000, 20% have a hit.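 Single-concentration screen, 48 h exposure, 96-well plates. Endpoint: percent growth. Below 10 = active.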 The source made the active and inactive calls.

Legend:
Assay in all cases: NCI-60 one-dose screen, 48 h (100 = growth as untreated, 0 = no growth, -100 = all killed)
Conditions in all cases: 10 µM unless noted
NCI-H23 lung = tested on: NCI-H23 lung
NCI-H226 lung = tested on: NCI-H226 lung
NCI-H322M lung = tested on: NCI-H322M lung
HOP-62 NSCLC = tested on: HOP-62 NSCLC
NCI-H460 lung = tested on: NCI-H460 lung
NCI-H522 lung = tested on: NCI-H522 lung
A549/ATCC NSCLC = tested on: A549/ATCC NSCLC
786-0 renal = tested on: 786-0 renal
COLO 205 colon = tested on: COLO 205 colon
DU-145 prostate = tested on: DU-145 prostate
K-562 leukemia = tested on: K-562 leukemia
MALME-3M melanoma = tested on: MALME-3M melanoma
MDA-MB-231 breast = tested on: MDA-MB-231 breast
RXF 393 renal = tested on: RXF 393 renal
SF-268 CNS = tested on: SF-268 CNS
SF-539 CNS = tested on: SF-539 CNS
UACC-257 melanoma = tested on: UACC-257 melanoma
M14 melanoma = tested on: M14 melanoma
HCT-15 colon = tested on: HCT-15 colon
SF-295 CNS = tested on: SF-295 CNS

Measured: growth

Cc1cc(O)c2c(c1)C[C@H]1[C@@H]3CC[C@H]4CC(=O)CC[C@]4(C)[C@H]3CC(=O)[C@]21C
inactive: NCI-H23 lung 77.3% | NCI-H226 lung 94.6% | NCI-H322M lung 104% | HOP-62 NSCLC 123% | NCI-H460 lung 99.2% | NCI-H522 lung 73.9% | A549/ATCC NSCLC 77% | 786-0 renal 87.8% | COLO 205 colon 104% | DU-145 prostate 85.2% | K-562 leukemia 53.3% | MALME-3M melanoma 92.8% | MDA-MB-231 breast 86% | RXF 393 renal 94.1% | SF-268 CNS 87.6% | SF-539 CNS 73.3% | UACC-257 melanoma 100% | M14 melanoma 80.9% | HCT-15 colon 45.3%

Cc1cc(C(C)(C)C)cc(C)c1CC1=NCCN1
inactive: NCI-H23 lung 99% | NCI-H226 lung 89.2% | NCI-H322M lung 102% | HOP-62 NSCLC 109% | NCI-H460 lung 118% | NCI-H522 lung 106% | A549/ATCC NSCLC 104% | 786-0 renal 96.9% | COLO 205 colon 92.6% | DU-145 prostate 107% | K-562 leukemia 90.4% | MALME-3M melanoma 99.2% | MDA-MB-231 breast 109% | RXF 393 renal 107% | SF-268 CNS 100% | SF-295 CNS 96.3% | UACC-257 melanoma 106% | M14 melanoma 107% | HCT-15 colon 102%

CN(C)c1ccc(/C=C(\C#N)c2nc3ccccc3c(=O)[nH]2)cc1
inactive: NCI-H23 lung 70.2% | NCI-H226 lung 74.1% | NCI-H322M lung 89.7% | HOP-62 NSCLC 105% | NCI-H460 lung 87.3% | NCI-H522 lung 84.2% | A549/ATCC NSCLC 99.5% | 786-0 renal 91.9% | COLO 205 colon 111% | DU-145 prostate 93% | K-562 leukemia 118% | MALME-3M melanoma 75.8% | MDA-MB-231 breast 76% | RXF 393 renal 91.1% | SF-268 CNS 69.4% | SF-295 CNS 92.9% | SF-539 CNS 93.6% | M14 melanoma 97.3% | HCT-15 colon 97.2%

CC[C@]1(O)CC2CN(CCc3c([nH]c4ccccc34)[C@@](C(=O)OC)(c3cc4c(cc3OC)N(C)[C@H]3[C@@](O)(C(=O)OC)[C@H](OC(C)=O)[C@]5(CC)C=CCN6CC[C@]43[C@@H]65)C2)C1 (stereo partly specified)
active: NCI-H460 lung 2.54% | NCI-H522 lung -17.9% | COLO 205 colon -50.7% | DU-145 prostate -39.8% | K-562 leukemia 7.74% | MDA-MB-231 breast 5.18% | SF-268 CNS 4.83% | M14 melanoma -15.6% | HCT-15 colon 6.5%
inactive: NCI-H23 lung 16.1% | NCI-H226 lung 48.9% | NCI-H322M lung 54.4% | HOP-62 NSCLC 31.7% | A549/ATCC NSCLC 17.2% | 786-0 renal 13.8% | MALME-3M melanoma 38.4% | RXF 393 renal 25.9% | SF-295 CNS 12.2% | UACC-257 melanoma 61.9%

Nc1nc(SCc2ccccc2Cl)c(-c2ccccc2)c(SCc2ccccc2Cl)n1
inactive: NCI-H23 lung 83.2% | NCI-H226 lung 105% | NCI-H322M lung 107% | HOP-62 NSCLC 87.9% | NCI-H460 lung 85.6% | NCI-H522 lung 79.3% | A549/ATCC NSCLC 79.3% | 786-0 renal 104% | COLO 205 colon 95% | DU-145 prostate 98.2% | K-562 leukemia 85.3% | MALME-3M melanoma 110% | MDA-MB-231 breast 109% | RXF 393 renal 115% | SF-268 CNS 105% | SF-539 CNS 114% | UACC-257 melanoma 92.4% | M14 melanoma 95.3% | HCT-15 colon 81.3%

COc1ccc(-c2oc3cc(O)c(OC)c(O)c3c(=O)c2OC)cc1O
active: NCI-H460 lung 1.5% | NCI-H522 lung -30.3% | DU-145 prostate -18.4% | K-562 leukemia 8.02% | RXF 393 renal 7.24% | SF-539 CNS -16% | M14 melanoma -24.8%
inactive: NCI-H23 lung 16.1% | NCI-H226 lung 73.5% | NCI-H322M lung 46.7% | HOP-62 NSCLC 43% | A549/ATCC NSCLC 19.7% | 786-0 renal 23.2% | COLO 205 colon 101% | MALME-3M melanoma 38.9% | MDA-MB-231 breast 11.1% | SF-268 CNS 13.6% | UACC-257 melanoma 53.4%

CCC(=O)Nc1ccccc1C#C/C=C\C#Cc1ccccc1C(F)(F)F
inactive: NCI-H23 lung 57.3% | NCI-H226 lung 52.5% | NCI-H322M lung 37.4% | HOP-62 NSCLC 54.5% | NCI-H460 lung 10.2% | NCI-H522 lung 68.2% | A549/ATCC NSCLC 64.2% | 786-0 renal 50.5% | COLO 205 colon 59.4% | DU-145 prostate 40% | K-562 leukemia 43.4% | MALME-3M melanoma 54.4% | MDA-MB-231 breast 55.6% | RXF 393 renal 42.8% | SF-268 CNS 67.8% | SF-295 CNS 28.8% | SF-539 CNS 55% | M14 melanoma 40.5% | HCT-15 colon 56.3%

CCN(CC)c1ccc(C(O)C2=CC(=O)c3ccccc3C2=O)cc1 (stereo unspecified)
inactive: NCI-H226 lung 37.5% | NCI-H322M lung 25.2% | A549/ATCC NSCLC 47.6% | COLO 205 colon 21.6% | M14 melanoma 13.8% | HCT-15 colon 30.3%
active: NCI-H23 lung -2.03% | HOP-62 NSCLC -12.7% | NCI-H460 lung 7.97% | NCI-H522 lung -62.2% | 786-0 renal 3.34% | DU-145 prostate 3.92% | K-562 leukemia 2.86% | MALME-3M melanoma -11.3% | MDA-MB-231 breast -51% | RXF 393 renal -80.2% | SF-268 CNS -30.9% | SF-539 CNS -38.2% | UACC-257 melanoma 9.28%
